Results published in PubChem BioAssay (NCI).
About 79,000 compounds went through this panel and 15% of them were active in at least one assay; those are over-represented in the sample as a whole. A number with no mark means an inactive call. Calls of active or inactive are those of the source. Cut-off read from the data, not from the text of the source: active = growth inhibition above about 70%; inactive = the rest. Where a SMILES comes first, the peptide text is derived from it. Bridges are numbered along the chain shown (N, C = ends). [ ]: non-standard residue; d: D form. The star is where a group is joined. PhAc = O=C(Cc1ccccc1)*

Key:
[1] = NCI Yeast Anticancer Drug Screen. Data for the rad50 strain (AID 155);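 note: 0% = growth of vehicle-only cultures of the same strain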; settings: S. cerevisiae rad50 strain growth inhibition; at 50.0 µM; stronger effect = higher value
Procedure, shortened: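 A DNA repair-deficient yeast mutant serves as the test organism; compound-induced growth inhibition is calculated against vehicle-treated cells.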

[2] = NCI Yeast Anticancer Drug Screen. Data for the mec2-1 strain (AID 157); settings: S. cerevisiae mec2-1 strain, at 50.0 µM, stronger effect = higher value
Procedure, shortened: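 Using mec2-1 yeast: add compound, measure growth, express inhibition versus vehicle-treated cultures.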

[3] = NCI Yeast Anticancer Drug Screen. Data for the sgs1 mgt1 strain (AID 161);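 note: 0% = growth of cultures given vehicle only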; settings: S. cerevisiae sgs1 mgt1 strain, at 50.0 µM, stronger effect = higher value
Procedure, shortened: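 Growth of a repair-deficient yeast mutant was monitored after compound treatment and expressed as inhibition relative to vehicle-treated cultures.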

[4] = NCI Yeast Anticancer Drug Screen. Data for the cln2 rad14 strain (AID 165);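 note: 0% = growth equal to vehicle treated cultures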; settings: S. cerevisiae cln2 rad14 strain, at 50.0 µM, stronger effect = higher value
Procedure, shortened: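 Yeast strain cln2 rad14, bearing defects in cell cycle control and DNA repair, serves as the test system; values reflect growth inhibition compared with vehicle.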

[5] = NCI Yeast Anticancer Drug Screen. Data for the bub3 strain (AID 167); settings: S. cerevisiae bub3 mutant strain, at 50.0 µM, stronger effect = higher value
Procedure, shortened: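 Inhibition values come from growth of compound-treated mutant yeast normalised to vehicle-treated controls.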

[6] = NCI Yeast Anticancer Drug Screen. Data for the mlh1 rad18 strain (AID 175); settings: S. cerevisiae mlh1 rad18 strain growth inhibition; at 50.0 µM; stronger effect = higher value
Procedure, shortened: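 Steps: expose repair-defective yeast to compound; measure growth; express inhibition against vehicle-treated controls.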

Structure (SMILES)	growth inhibition [1]	growth inhibition [2]	growth inhibition [3]	growth inhibition [4]	growth inhibition [5]	growth inhibition [6]
COc1ccc(Oc2nc(=O)n3ccccc3n2)cc1	-13.4%	0.65%	-14.6%	-12.6%	9.45%	-20.7%
COC(=O)C1(CC(=O)c2ccc(C)cc2)NC(=S)NC(=O)C1C#N (stereo not drawn)	-4.7%	-4.8%	-30.1%	-8.65%	-34.6%	-0.85%
CC(=O)N1CC/C(=C\c2ccccc2)C1=O	-10.1%	-7.25%	-12.5%	-6.85%	0.25%	-3.2%
O=C(c1ccccc1)C1C(c2ccccc2)C=CC(c2ccccc2)C1C(=O)c1ccccc1 (stereo not drawn)	-18.4%	-11.3%	-9%	-4.55%	3.2%	-22.6%
CCOC(=O)CS(=O)(=O)CS(=O)(=O)CC(=O)OCC	10%	8.35%	7.85%	5.55%	9.95%	7.25%
CCC(C)(C)C1CCCCC1OC(C)=O (stereo not drawn)	7.95%	-2.6%	2.55%	7.95%	2.9%	1.25%
CC(C)(Br)C(=O)N1CCN(C(c2ccccc2)c2ccccc2)CC1	3.15%	8.2%	2.3%	-0.15%	-0.3%	14.7%
O/N=C(\c1ccccc1)C1c2ccccc2-c2ccccc21	-10.1%	-17.9%	-19.9%	21.4%	-5.9%	-17.4%
C=CCOC(=O)CCC(C#N)(C#N)CCC(=O)OCC=C	-9.55%	-7.1%	-0.4%	-25.8%	50.5%	15.3%
O=C(Cc1ccccc1)N[C@@H]1COC(=O)[C@@H]2CCCN2C(=O)[C@@H]2CCCN2C1=O (PhAc-[dS]-Pro-Pro; ester 1-C)	-33.4%	5.85%	-17.2%	27.4%	-1.7%	-8.95%
CSc1nc(C)c2c(n1)N(c1ccc(Cl)cc1)CC2	1.7%	-32.5%	-16.5%	-35.3%	-17.2%	-30.4%
CC1CCCCC[N+]1(C)CCO (stereo not drawn)	-8.5%	-7.15%	-6.25%	-30.7%	-7.85%	-4.8%
COc1ccc(OC)c2c(Cl)cc(NCCCN3CCN(CCCNc4cc(Cl)c5c(OC)ccc(OC)c5n4)CC3)nc12	13.5%	16.4%	21.8%	-24.1%	4.65%	25.1%
CCOC(=O)CC1CC(CN)(C(=O)OCC)CO1 (stereo not drawn)	-21.6%	12.2%	-6.9%	3.65%	-0.4%	-22.9%
CC1=C(c2cc(C(=O)Nc3ccc(Cl)cc3)nc(=S)[nH]2)Sc2ccccc2N1	-30.9%	-15.2%	-46%	-1.45%	-5.65%	-35.4%
CC1(C)OC(=O)C(=CN(C2CCCCC2)C2CCCCC2)C(=O)O1	-6.45%	-6.6%	7%	-21.2%	-33.6%	-13.3%
O=C(Nc1ncnc2nc(-c3ccccc3)[nH]c12)c1ccccc1	-30.1%	-16.9%	-5%	-56.3%	-6.65%	5.95%
CCOC(=O)/C(C#N)=C/c1cccc(Cl)c1	28.6%	30%	38.9%	13.3%	13.4%	44%
CC(C)Nc1ncnc2c1cnn2-c1ccccc1	-5.9%	-17.1%	0.65%	-57.7%	13.5%	-11.3%

Structure (SMILES)	growth inhibition [1]	growth inhibition [2]	growth inhibition [3]	growth inhibition [4]	growth inhibition [5]	growth inhibition [6]
CCCCCCCCCCCCCCCCCC(=O)CC(=O)OCC	-1.25%	1.15%	3.5%	17.9%	-10%	4.25%
CC(c1ccccc1)N1OC1(c1ccccc1)c1ccccc1 (stereo not drawn)	41.5%	50.4%	57.8%	22.9%	30.6%	90.1% (active)
COc1cc(C=O)c(-c2cc(OC)c(OC)cc2C=O)cc1OC	5.9%	-6.65%	-8.8%	0.2%	-12.4%	-2.15%
Cc1ccc(C)c(NC(=O)C(=O)CC(=O)c2cccc3ccccc23)c1	-15.8%	-33.1%	2.05%	17.1%	-20.8%	-21.1%
O=C(Nc1ccc(F)c([N+](=O)[O-])c1)Nc1cc(C(F)(F)F)ccc1Cl	9.4%	1%	0.55%	-0.4%	-4.65%	24.2%
CC1COCC(C)N1CC(OCc1ccccc1)c1ccccc1 (stereo not drawn)	-5.7%	-2.2%	-15.4%	-52.2%	-7.9%	-15.5%
O=C(CSc1nnc(Cc2ccccc2)o1)Nc1ccc([N+](=O)[O-])cc1	11.2%	15.1%	5.65%	10.5%	19%	-7.15%
CS(=O)(=O)OCCn1cnc2nc(NC(=O)c3ccccc3)[nH]c(=O)c21	-13.1%	-20.6%	-12.7%	0.55%	-19.2%	-24.6%
Cc1ccnc(=S)[nH]1	16.9%	5.45%	33.1%	13.3%	23.6%	18.3%
C=CCCCCCC(O)C(O)C/C=C\C/C=C\CC (stereo not drawn)	18.4%	4.6%	22.8%	-1.35%	15.5%	27.2%
CC(=O)c1c(-c2ccc(Cl)cc2)c(-c2ccc(Cl)cc2)nn(CCN)c1=O	38.1%	15.2%	29.2%	24.6%	42.7%	93% (active)
O=[N+]([O-])c1ccc(C=Nc2ccc3c(c2)Cc2ccccc2-3)cc1	-7.7%	-16.8%	9.9%	-20.1%	-16.4%	1.25%
CC(C)C1OCCOCCO1	9.45%	-12.1%	-18.5%	-21.5%	-9.4%	9.45%
CC1(C)OC2C3COc4nc5c(N)ncnc5n4C(O3)C2O1 (stereo not drawn)	-6%	-5.2%	-8.85%	-5.05%	-8.1%	-9.9%
CC1(C)CC2=C(SC3C=CC=CC3N2)C(=O)C1C(=O)C(N)=O (stereo not drawn)	-34.7%	-15%	-5.05%	-3.65%	-23.1%	-33.8%
CC(=O)NC(CSCC(=O)c1ccccc1)C(=O)O (stereo not drawn)	-12.6%	-8%	-10.3%	-6.05%	-18.8%	-3.5%
O=c1n(CCCN2CCN(c3cccc(Cl)c3)CC2)nc2ccccn12	45.9%	11.4%	21.9%	19.8%	-1.4%	8.35%
O=C1c2ccc(O)cc2OC(c2ccc(O)c(O)c2)C1O (stereo not drawn)	7.6%	-7.25%	17.8%	1.85%	6%	6.4%
CCNCC(=O)Nc1ccc(C(=O)OC)cc1	-8%	-29.4%	-9.9%	-20%	1.45%	-28.9%
